Targets with a hit are over-represented here; the source holds about 7,900 in all. About 0.6% of all pairs of compound and target were hits. A number with no mark means an inactive call.
Assays:
Assay in all cases: log2 fold change, soluble protein after heating vs DMSO (PISA); higher = thermal stabilisation; K562 cells, 10 uM, 30 min; active = over 0.2 and 3.5 SD of the protein, either way, in both replicates (recomputed)
[1] = compound: NC(=O)Nc1cc(-c2cccc(F)c2)sc1C(=O)N[C@H]1CCCNC1
Summary of the method: (§1)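 Thermal stability values are relative to control samples and come from duplicates. They are expressed as log2 fold changes. For measurement, K562 cells (2×10^6 cells/mL) received 10 μM compound for 30 min, and aliquots were heated for 3 min over 48°C-58°C, pooled, and extracted at 4°C in PBS with 0.5% NP-40. Soluble protein, the supernatant after 21,000xg for 90 min, was quantified by TMTpro 16plex LC-MS/MS with equalised channel sums.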

[2] = compound: NC(=O)c1cnc(N[C@@H]2CCCC[C@@H]2N)nc1Nc1cccc(-n2nccn2)c1
Summary of the method: as §1

[3] = compound: NC1(c2ccc(-c3nc4ccn5c(=O)[nH]nc5c4cc3-c3ccccc3)cc2)CCC1
Summary of the method: as §1

[4] = compound: NCC(=O)Nc1ccc(-n2nc(C(F)(F)F)cc2-c2ccc3c(ccc4ccccc43)c2)cc1
Summary of the method: as §1

entinostat = compound: Nc1ccccc1NC(=O)c1ccc(CNC(=O)OCc2cccnc2)cc1 [entinostat]
Summary of the method: as §1

vorinostat = compound: O=C(CCCCCCC(=O)Nc1ccccc1)NO [vorinostat]
Summary of the method: as §1

citarinostat = compound: O=C(CCCCCCNC(=O)c1cnc(N(c2ccccc2)c2ccccc2Cl)nc1)NO [citarinostat]
Summary of the method: as §1

silmitasertib = compound: O=C(O)c1ccc2c(c1)nc(Nc1cccc(Cl)c1)c1ccncc12 [silmitasertib]
Summary of the method: as §1

[5] = compound: O=C1NC(=O)C(c2cnc3ccccn23)=C1c1cn2c3c(cc(F)cc13)CN(C(=O)N1CCCCC1)CC2
Summary of the method: as §1

[6] = compound: c1cc(OCCN2CCCCC2)cc(-c2n[nH]c3ccc(-c4nnc[nH]4)cc23)c1
Summary of the method: as §1

entospletinib = compound: c1cn2cc(-c3ccc4cn[nH]c4c3)nc(Nc3ccc(N4CCOCC4)cc3)c2n1 [entospletinib]
Summary of the method: as §1

UniProt Q8IWJ2, sequence (Q8IWJ2 whole entry, looked up): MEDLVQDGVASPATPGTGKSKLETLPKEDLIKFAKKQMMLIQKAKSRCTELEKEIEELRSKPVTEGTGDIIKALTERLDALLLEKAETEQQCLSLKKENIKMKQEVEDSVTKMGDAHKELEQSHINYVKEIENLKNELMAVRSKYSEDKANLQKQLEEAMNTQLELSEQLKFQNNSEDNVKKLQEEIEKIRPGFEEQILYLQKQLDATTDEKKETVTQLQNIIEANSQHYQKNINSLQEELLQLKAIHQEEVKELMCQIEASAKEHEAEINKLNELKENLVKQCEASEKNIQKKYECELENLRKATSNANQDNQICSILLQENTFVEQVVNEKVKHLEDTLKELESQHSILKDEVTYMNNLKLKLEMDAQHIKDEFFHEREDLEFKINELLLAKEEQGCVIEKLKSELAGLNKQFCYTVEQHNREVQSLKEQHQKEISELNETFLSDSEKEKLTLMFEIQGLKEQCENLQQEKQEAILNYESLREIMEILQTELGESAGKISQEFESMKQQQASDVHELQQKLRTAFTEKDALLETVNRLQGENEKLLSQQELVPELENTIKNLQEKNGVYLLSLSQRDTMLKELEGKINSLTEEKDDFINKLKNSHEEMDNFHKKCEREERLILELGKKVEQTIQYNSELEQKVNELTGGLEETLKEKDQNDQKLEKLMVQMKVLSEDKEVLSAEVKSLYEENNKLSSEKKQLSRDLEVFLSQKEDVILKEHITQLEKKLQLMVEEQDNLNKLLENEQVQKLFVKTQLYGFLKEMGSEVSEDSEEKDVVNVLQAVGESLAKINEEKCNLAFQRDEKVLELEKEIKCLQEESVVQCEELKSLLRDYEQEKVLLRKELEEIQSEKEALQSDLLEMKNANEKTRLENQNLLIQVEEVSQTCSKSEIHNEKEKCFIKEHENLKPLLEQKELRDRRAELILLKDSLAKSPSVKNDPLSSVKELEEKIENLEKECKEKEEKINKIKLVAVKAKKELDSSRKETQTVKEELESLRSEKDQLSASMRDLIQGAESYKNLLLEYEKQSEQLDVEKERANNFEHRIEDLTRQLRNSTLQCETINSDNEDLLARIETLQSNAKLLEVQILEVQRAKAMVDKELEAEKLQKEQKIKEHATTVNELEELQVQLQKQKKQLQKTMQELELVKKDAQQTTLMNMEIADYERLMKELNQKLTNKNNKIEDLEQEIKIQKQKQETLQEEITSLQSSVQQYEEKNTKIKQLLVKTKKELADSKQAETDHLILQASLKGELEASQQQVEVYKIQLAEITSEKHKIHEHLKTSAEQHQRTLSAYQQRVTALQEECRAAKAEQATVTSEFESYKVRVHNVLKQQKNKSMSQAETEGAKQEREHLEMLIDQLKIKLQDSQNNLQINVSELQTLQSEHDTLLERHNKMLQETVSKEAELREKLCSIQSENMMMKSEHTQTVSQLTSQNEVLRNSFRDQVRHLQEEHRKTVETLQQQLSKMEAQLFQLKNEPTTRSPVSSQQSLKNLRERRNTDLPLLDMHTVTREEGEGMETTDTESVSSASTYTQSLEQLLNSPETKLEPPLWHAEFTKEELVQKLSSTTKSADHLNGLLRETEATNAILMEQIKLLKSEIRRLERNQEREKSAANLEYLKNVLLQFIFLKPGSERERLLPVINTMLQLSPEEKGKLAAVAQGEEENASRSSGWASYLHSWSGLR
UniProt P62879, sequence (P62879 whole entry, looked up): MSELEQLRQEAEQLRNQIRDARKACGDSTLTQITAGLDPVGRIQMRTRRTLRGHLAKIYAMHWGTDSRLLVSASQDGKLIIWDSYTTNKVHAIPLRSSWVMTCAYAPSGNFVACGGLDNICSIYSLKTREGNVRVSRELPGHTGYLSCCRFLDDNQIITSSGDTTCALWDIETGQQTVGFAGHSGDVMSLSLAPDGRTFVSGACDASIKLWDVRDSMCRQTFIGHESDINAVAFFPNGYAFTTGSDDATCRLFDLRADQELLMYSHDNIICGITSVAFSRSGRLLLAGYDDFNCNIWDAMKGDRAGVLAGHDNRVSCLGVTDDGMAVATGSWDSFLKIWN
UniProt Q86VQ1, sequence (Q86VQ1 whole entry, looked up): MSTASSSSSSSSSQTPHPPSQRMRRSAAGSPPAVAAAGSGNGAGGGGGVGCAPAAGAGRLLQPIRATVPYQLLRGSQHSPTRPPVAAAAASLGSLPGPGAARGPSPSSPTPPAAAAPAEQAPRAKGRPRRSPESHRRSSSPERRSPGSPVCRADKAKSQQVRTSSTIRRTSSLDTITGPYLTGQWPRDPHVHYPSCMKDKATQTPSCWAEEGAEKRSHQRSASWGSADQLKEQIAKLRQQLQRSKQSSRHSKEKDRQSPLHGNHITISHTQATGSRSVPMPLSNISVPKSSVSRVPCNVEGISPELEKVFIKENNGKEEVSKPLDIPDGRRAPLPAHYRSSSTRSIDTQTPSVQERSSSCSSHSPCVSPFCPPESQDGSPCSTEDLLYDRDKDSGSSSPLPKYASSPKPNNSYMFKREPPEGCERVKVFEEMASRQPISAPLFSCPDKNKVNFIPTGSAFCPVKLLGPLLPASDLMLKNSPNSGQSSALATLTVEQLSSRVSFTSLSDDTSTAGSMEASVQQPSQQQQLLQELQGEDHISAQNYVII
UniProt Q1KMD3, sequence (Q1KMD3 whole entry, looked up): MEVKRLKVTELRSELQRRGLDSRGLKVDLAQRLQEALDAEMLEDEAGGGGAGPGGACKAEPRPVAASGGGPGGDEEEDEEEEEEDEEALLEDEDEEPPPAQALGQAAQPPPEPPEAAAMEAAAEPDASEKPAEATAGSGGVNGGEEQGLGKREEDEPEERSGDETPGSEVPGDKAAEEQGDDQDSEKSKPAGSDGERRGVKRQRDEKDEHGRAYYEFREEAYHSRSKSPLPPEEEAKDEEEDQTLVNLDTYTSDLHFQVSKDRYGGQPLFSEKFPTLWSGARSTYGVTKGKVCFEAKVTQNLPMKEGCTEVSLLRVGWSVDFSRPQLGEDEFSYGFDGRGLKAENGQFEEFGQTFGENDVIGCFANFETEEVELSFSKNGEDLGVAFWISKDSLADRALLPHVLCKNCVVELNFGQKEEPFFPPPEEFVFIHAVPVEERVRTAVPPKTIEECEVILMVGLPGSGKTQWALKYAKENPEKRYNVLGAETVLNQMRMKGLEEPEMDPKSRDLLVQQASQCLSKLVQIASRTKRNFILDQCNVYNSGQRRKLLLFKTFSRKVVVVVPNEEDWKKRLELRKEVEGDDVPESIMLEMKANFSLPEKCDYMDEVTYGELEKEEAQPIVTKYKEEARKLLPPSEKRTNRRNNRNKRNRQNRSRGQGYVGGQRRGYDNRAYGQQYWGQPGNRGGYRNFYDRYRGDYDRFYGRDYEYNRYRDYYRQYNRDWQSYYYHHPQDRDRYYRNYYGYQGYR
UniProt Q96HJ9, sequence (Q96HJ9 whole entry, looked up): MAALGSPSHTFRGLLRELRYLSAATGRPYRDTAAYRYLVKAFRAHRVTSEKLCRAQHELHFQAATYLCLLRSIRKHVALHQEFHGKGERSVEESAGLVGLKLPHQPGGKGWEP
UniProt O94925, sequence (O94925 whole entry, looked up): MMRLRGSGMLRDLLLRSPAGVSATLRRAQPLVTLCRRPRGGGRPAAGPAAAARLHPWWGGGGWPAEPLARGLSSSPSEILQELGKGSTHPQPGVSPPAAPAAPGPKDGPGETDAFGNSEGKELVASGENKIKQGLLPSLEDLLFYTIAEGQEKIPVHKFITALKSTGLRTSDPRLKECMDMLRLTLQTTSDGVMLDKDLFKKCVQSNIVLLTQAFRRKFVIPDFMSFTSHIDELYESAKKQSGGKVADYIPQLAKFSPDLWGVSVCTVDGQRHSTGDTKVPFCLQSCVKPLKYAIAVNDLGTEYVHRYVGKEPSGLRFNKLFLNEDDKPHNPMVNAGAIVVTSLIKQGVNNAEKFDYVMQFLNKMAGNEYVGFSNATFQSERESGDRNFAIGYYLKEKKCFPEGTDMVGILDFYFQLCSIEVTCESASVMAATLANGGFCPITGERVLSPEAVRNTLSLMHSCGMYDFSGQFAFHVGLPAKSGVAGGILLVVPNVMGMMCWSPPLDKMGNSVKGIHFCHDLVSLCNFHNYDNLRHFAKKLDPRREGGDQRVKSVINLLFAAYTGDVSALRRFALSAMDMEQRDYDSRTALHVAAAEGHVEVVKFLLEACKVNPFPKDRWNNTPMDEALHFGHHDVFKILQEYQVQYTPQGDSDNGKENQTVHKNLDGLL
UniProt P37268, sequence (P37268 whole entry, looked up): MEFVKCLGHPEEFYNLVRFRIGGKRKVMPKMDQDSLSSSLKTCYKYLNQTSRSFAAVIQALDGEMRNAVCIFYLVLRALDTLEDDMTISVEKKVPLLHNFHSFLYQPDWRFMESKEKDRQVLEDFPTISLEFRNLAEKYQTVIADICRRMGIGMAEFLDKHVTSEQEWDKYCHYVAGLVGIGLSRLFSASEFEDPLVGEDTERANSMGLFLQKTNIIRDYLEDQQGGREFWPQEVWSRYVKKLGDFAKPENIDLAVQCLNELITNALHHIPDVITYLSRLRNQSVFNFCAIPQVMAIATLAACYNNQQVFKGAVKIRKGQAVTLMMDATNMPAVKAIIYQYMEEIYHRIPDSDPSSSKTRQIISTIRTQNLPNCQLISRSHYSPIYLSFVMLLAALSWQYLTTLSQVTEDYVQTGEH
UniProt P49841, sequence (P49841 whole entry, looked up): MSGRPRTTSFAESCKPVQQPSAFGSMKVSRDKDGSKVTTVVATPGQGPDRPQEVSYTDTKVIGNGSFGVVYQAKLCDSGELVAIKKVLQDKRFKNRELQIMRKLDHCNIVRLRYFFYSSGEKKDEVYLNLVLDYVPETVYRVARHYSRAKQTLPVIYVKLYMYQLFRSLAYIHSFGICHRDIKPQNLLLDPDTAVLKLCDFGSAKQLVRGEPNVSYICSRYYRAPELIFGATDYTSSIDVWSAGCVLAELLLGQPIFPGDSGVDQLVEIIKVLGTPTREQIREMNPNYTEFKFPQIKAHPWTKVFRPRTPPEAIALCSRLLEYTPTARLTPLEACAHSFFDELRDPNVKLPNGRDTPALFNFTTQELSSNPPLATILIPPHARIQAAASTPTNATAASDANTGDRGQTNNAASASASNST

Target	log2 fold change [1]	log2 fold change [2]	log2 fold change [3]	log2 fold change [4]	log2 fold change (entinostat)	log2 fold change (vorinostat)	log2 fold change (citarinostat)	log2 fold change (silmitasertib)	log2 fold change [5]	log2 fold change [6]	log2 fold change (entospletinib)
HIST2H2BF isoform 2 (UniProt Q5QNW6)	0.048	0.225	0.48	-0.029	0.159	0.123	-0.001	-0.064	0.101	0.016	0.06
GOLGB1 isoform 2 (UniProt Q14789)	0.106	-0.062	-0.044	0.026	0.024	-0.019	-0.008	0.009	0.039	0.167	0.058
HEATR5B (UniProt Q9P2D3)	0.01	0.012	-0.152	-0.028	-0.03	-0.008	0	-0.053	0.083	0.056	-0.025
GTF2E1 (UniProt P29083)	-0.038	-0.118	-0.122	-0.198	0.054	0.095	0.073	0.06	-0.134	-0.124	-0.048
FKBP7 (UniProt Q9Y680)	-0.034	-0.017	0.005	-0.037	-0.029	-0.017	-0.02	0.079	0.008	-0.097	-0.012
GTF3C4 (UniProt Q9UKN8)	-0.015	-0.012	-0.077	-0.04	0.024	-0.103	0.04	0.03	-0.013	-0.019	-0.052
FMC1 (UniProt Q96HJ9)	0.01	-0.044	-0.011	0.013	-0.042	-0.054	0.044	0.006	-0.012	-0.053	0
HNRNPUL2 (UniProt Q1KMD3)	-0.04	0.02	0.153	0.017	-0.026	-0.004	-0.077	0.046	0.15	-0.104	0.007
GCC2 (UniProt Q8IWJ2)	-0.009	-0.005	0.081	0.009	0.03	-0.002	-0.066	0.212	0.225	0.009	0.144
HIP1 (UniProt O00291)	-0.038	0.035	0.032	0.038	-0.061	-0.013	0.072	-0.123	-0.146	0.06	-0.04
FNTB (UniProt P49356)	-0.024	0.09	0.162	-0.035	-0.079	-0.038	0.054	-0.019	0.048	0.002	-0.143
HIST2H3A (UniProt Q71DI3)	0.032	0.286	0.46	-0.077	0.196	0.442	0.006	-0.084	0.07	-0.02	-0.078
GLCCI1 (UniProt Q86VQ1)	-0.12	0.03	-0.024	0.102	0.056	0.158	0.002	-0.042	0.01	-0.088	0.007
GYS1 (UniProt P13807)	-0.05	-0.027	0.05	0.091	-0.077	-0.125	-0.103	0.05	-0.002	-0.301	0.782 (active)
HIC2 (UniProt Q96JB3)	-0.071	-0.06	0.016	0.101	-0.027	-0.027	-0.019	0.098	0.121	-0.233	0.129
FBXO3 (UniProt Q9UK99)	-0.034	-0.013	-0.202	-0.013	-0.039	0.011	0.016	-0.003	0.001	-0.12	0.013
GSK3A (UniProt P49840)	-0.02	0.014	-0.054	0.051	-0.03	-0.053	0.015	-0.004	0.454 (active)	0.193	-0.028
GID4 (UniProt Q8IVV7)	-0.165	-0.03	-0.032	-0.146	0.289 (active)	-0.074	0.006	0.118	-0.017	-0.052	-0.021
GNB2 (UniProt P62879)	-0.073	-0.012	0.022	-0.014	-0.037	-0.047	-0.01	0.028	-0.075	-0.049	0.038
GSK3B isoform 2 (UniProt P49841)	-0.027	-0.06	-0.055	-0.028	0.005	0.023	0.047	0.012	0.29 (active)	–	-0.028
FKBP3 (UniProt Q00688)	0.042	0.019	0.02	0.037	0.016	0.007	0.009	-0.034	-0.02	0.054	-0.028
FDFT1 (UniProt P37268)	0.044	0.064	-0.042	0.035	-0.008	-0.018	0.086	-0.031	0.004	0.093	-0.019
IFI30 (UniProt P13284)	0.035	0.127	-0.048	0.083	-0.052	0.03	0.059	-0.052	0.128	-0.028	-0.032
GLS (UniProt O94925)	-0.019	0.152	-0.157	-0.093	0.039	0.022	0.068	0.008	-0.193	-0.032	0.022
H2AFX (UniProt P16104)	0.054	0.245	0.441	0.041	0.132	0.216	-0.035	0.08	0.077	-0.083	-0.005
FAM91A1 (UniProt Q658Y4)	-0.009	-0.061	-0.08	-0.042	-0.003	0.004	-0.003	0.073	-0.346	-0.084	0.009
GNPAT (UniProt O15228)	0.02	-0.008	-0.066	0	0.021	-0.008	0.041	-0.041	-0.061	-0.02	0.003
